# Screening data from PubChem BioAssay.
# Compounds with a hit are over-represented: about 12% of the library has one in this group of screens.
# JMJD2A Tudor inh = qHTS Assay for Inhibitors of JMJD2A-Tudor Domain; AlphaScreen JMJD2A-Tudor / H3K4me3 peptide binding; Potency, µM (doses to about 114 µM), inactives show at the top dose activity change, negative = inhibition, usual class: inhibitors; hit rate 4.4% among 390,000; AID 504339, 2011; also: % is scaled to controls: 0 for no effect and ±100 for the full control effect; nearly all actives have a fitted effect of over 50% in size
# Sfp PPTase inh = qHTS Assay for Inhibitors of Bacillus subtilis Sfp phosphopantetheinyl transferase (PPTase); 4'-phosphopantetheinyl transferase ffp (Bacillus subtilis), Q9F4F7; hit rate 3.5% among 310,000; Potency, µM, for the others: largest response in the series, negative = inhibition, usual class: inhibitors; Biochemical Sfp PPTase activity, qHTS;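 also: the enzyme is Sfp with the accession as filed and its product quenches rhodamine fluorescence; 0% = enzyme reaction without inhibitor and -100% = no enzyme wells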
#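 Sfp 15 nM + cpd, 15 min RT; start w/ rhodamine-CoA 5 uM, BHQ-2-YbbR 12.5 uM (final); 50 mM Hepes pH 7.6, 10 mM MgCl2, 0.01% NP-40, 0.01% BSA; read 525/598 nm at 0 and 30 min.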
# HP1b chromo inh = HTS for Inhibitors of HP1-beta Chromodomain Interactions with Methylated Histone Tails | Chromobox protein homolog 1 (Homo sapiens), P83916 | AlphaScreen HP1-beta / biotin-H3K9me3 peptide binding | Potency, µM (doses to about 114 µM), inactives show at the top dose activity change, negative = inhibition, most hits filed as inhibitors | hit rate 0.56% among 390,000 | AID 540317, 2011; also: nearly all actives have a fitted effect of over 70% in size
# Target sequence (P83916 whole entry, looked up): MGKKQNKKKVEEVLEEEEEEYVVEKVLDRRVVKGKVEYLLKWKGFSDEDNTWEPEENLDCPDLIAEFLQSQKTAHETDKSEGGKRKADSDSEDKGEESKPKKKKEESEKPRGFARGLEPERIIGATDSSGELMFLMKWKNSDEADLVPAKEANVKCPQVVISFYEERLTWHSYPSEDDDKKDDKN
#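 AlphaScreen: HP1-beta (50 nM) preformed 30 min with biotin-H3(1-18)K9me3 peptide (50 nM) in PBS pH 7.4, 0.01% Tween-20. Compound added for 30 min at RT, then streptavidin donor/nickel chelate acceptor beads (10 ug/mL) for 30 min.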
# BAZ2B inh = qHTS Assay for Inhibitors of BAZ2B; Potency, µM (top dose mostly 114 µM), inactives show at the top dose activity change, negative = inhibition, actives largely listed as inhibitors; AlphaScreen BAZ2B-H3K14Ac peptide displacement; hit rate 4.4% among 360,000; Bromodomain adjacent to zinc finger domain protein 2B (Homo sapiens), Q9UIF8; also: % is scaled to controls: 0 for no effect and ±100 for the full control effect; nearly all actives have a fitted effect of over 60% in size
#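 Protein-peptide AlphaScreen: BAZ2B 50 nM, b-H3K14Ac 50 nM, 1x PBS pH 7.4 + 0.01% Tween-20. Preincubation 30 min RT; cpd 30 min RT (top 110 uM); beads 20 min RT, light-protected.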
# G9a block = qHTS Assay for Inhibitors of Histone Lysine Methyltransferase G9a | hit rate 8.8% among 350,000 | Potency, µM (series often up to 102 µM), for the others: at the top dose activity, negative = inhibition, hits mostly inhibitors | AID 504332, 2011 | G9a H3K9 monomethylation, AlphaScreen, 2 h | Histone-lysine N-methyltransferase EHMT2 (Homo sapiens), Q96KQ7; also: % is scaled to controls: 0 for no effect and ±100 for the full control effect; nearly all actives have a fitted effect of over 75% in size
# Target sequence (Q96KQ7 913-1193 limits assumed): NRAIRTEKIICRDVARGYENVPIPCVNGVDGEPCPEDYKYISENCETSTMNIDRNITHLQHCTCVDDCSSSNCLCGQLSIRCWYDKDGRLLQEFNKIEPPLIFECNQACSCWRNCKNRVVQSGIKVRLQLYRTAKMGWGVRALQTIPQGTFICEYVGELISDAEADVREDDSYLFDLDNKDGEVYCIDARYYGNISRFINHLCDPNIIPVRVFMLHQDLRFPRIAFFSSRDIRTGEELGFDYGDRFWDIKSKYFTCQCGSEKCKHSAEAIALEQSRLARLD
#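 Methyltransferase reactions run at room temperature for 2 h (20 nM enzyme, 500 nM biotin-H3K9 peptide, 20 uM SAM) after a 15 min compound preincubation; product detected by AlphaScreen beads and anti-H3K9me1 antibody.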
# L3MBTL1 block = qHTS Assay for the Inhibitors of L3MBTL1; Lethal(3)malignant brain tumor-like protein 1 (Homo sapiens), Q9Y468; AlphaScreen L3MBTL1–H3K9me1 peptide binding; Potency, µM (titrated, usually from 57.1 µM), for the others: at the highest dose activity, negative = inhibition, most hits filed as inhibitors; hit rate 0.66% among 230,000; also: % is scaled to controls: 0 for no effect and ±100 for the full control effect; nearly all actives have a fitted effect of over 60% in size
#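 First, the protein-peptide complex forms for 30 min at room temperature (L3MBTL1 50 nM, biotinylated H3K9me1 peptide 75 nM). Next, compounds are pin-transferred and incubated 30 min. Finally, AlphaScreen beads are added and read after 30 min.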
# * hit, by the source's call; ? = inconclusive; . = no result given; ! = not active in a repeat; [ ] = dose if it differs, or a comment. Calls follow the shape of the dose curve; as a rule, active = well fitted curve in the direction sought with a large enough effect; inconclusive = small, poorly fitted or top-dose-only effect, or another doubt; inactive = no such curve, though single readings can be large; an effect the other way counts as inactive or inconclusive. Potency is read from the fitted curve at half-maximal effect.
SMILES,JMJD2A Tudor inh,Sfp PPTase inh,HP1b chromo inh,BAZ2B inh,G9a block,L3MBTL1 block
CCOC(=O)c1[nH]c(C)c(/C(O)=C2\C(=O)C(=O)N(CCN(C)C)C2c2ccc(C)o2)c1C (stereo not drawn),?,-1.7%,5.8%,-34.7%,39.8µM*,1.6%
CCc1ccccc1N1CSC2=C(C#N)C(c3cc(OC)c(OC)cc3OC)CC(=O)N2C1 (stereo not drawn),8.91µM*,0.891µM*,-75.4%,50.1µM*,?,.
CSc1cccc(NC(=O)Cn2c3ncccc3c(=O)n2-c2ccc(C)cc2)c1,36.7%,.,60.2%,14.6%,58.6%[59 µM],.
Cn1c(Cn2nnc3ccccc32)nnc1SCC(N)=O,-20.9%,-1.3%,25.0%,19.7%,?,.
O=[N+]([O-])c1ccccc1/C=C/CN1CCSCC1,12.6µM*,-4.2%,?,50.1µM*,.,-0.2%
CSc1ccc(C2C(C#N)=C(N)Oc3c2ccc(=O)c2c(C)oc(C)c32)cc1 (stereo not drawn),56.2µM*,56.2µM*,?,?,31.6µM*,?
COc1ccc(NS(=O)(=O)c2cc(-c3cnc(C4CC4)o3)ccc2C)cc1,?,8.6%,-0.2%[57 µM],?,50.1µM*,.
COc1cccc(NC(=O)CSc2ncnc3c2oc2ccccc23)c1,-14.2%,70.8µM*,31.9%,6.8%,12.9%,.
COc1ccc(-c2cc3ccc(OCC(C)=O)cc3oc2=O)cc1OC,3.5%,18.0%,24.9%,-14.4%,5.8%,.
CCOc1ccc(N2C(=O)CC(N(CCc3ccc(S(N)(=O)=O)cc3)C(C)=O)C2=O)cc1 (stereo not drawn),-15.1%,7.9%,2.1%,-25.7%,?,.
O=c1[nH]c(-[n+]2ccccc2)c(/C=N/NC([S-])=Nc2ccccc2)s1,-27.8%,?,-6.3%,-37.8%,22.4µM*,-19.7%
O=C(Nc1cc(C(F)(F)F)ccc1Cl)c1cc(S(=O)(=O)NCc2ccccc2)ccc1F,-4.3%,.,18.1%,4.0%,18.1%[59 µM],.
O=C(NCCCN1CCN(c2cccc(Cl)c2)CC1)c1sc2ncccc2c1-n1cccc1,31.6µM*,.,-20.6%[57 µM],35.5µM*,-44.7%[59 µM],.
O=c1c(-c2ccc(Cl)cc2)nc2cnc(N3CCOCC3)nc2n1C1CC1,.,12.4%,.,.,-10.3%[12.7 µM],.
COc1ccc(OCc2nc(C#N)c(N3CCN(c4ccc(OC)cc4)CC3)o2)cc1,?,2.5%,-7.2%,?,11.2µM*,-21.8%
CCOc1cc(C2Sc3ccccc3NC3=C2C(=O)c2ccccc23)ccc1O (stereo not drawn),14.1µM*,.,?,.,12.6µM*,.
O=C1/C(=C\c2cccs2)Sc2ccc3ccccc3c21,?,-1.2%,?,?,7.94µM*,-24.7%
Cc1onc(-c2cccc(Cl)c2Cl)c1C(=O)O/N=C(\N)c1ccc([N+](=O)[O-])o1,?,-3.8%,-10.2%,?,35.5µM*,-13.0%
COc1cccc2sc(N(CCN(C)C)C(=O)/C=C/c3cccs3)nc12,-33.3%,0.5%,11.4%,.,15.8µM*,.
Nc1nc(Nc2cc(F)cc(F)c2)nc(NC2CCCC2)n1,-18.5%,.,.,.,.,.
COc1cccc(C2=Nn3c(nnc3-c3cc(OC)ccc3OC)SC2)c1,-34.5%,-15.9%,.,.,.,.
COc1cc(-c2nc3ccc(Cl)cn3c2Nc2ccc3c(c2)OCO3)ccc1O,31.6µM*,.,?,.,12.6µM*,.
COc1ccc(COC(=O)N/N=C2/C[C@@H](O)[C@@H](O)[C@@H]3[C@@H]4C(=O)N(Cc5ccc6c(c5)OCO6)C(=O)[C@H]4CC[C@H]23)cc1,.,10.6%,.,.,.,.
CCOC(=O)c1c(NC(=O)Cc2ccccc2)sc2c1CC(C)(C)NC2(C)C,-27.6%,-4.3%,19.2%,-11.1%,?,-4.1%
CC(C)CCNC(=O)c1ccc2c(c1)N(Cc1ccccc1F)C(=O)c1ccccc1S2(=O)=O,-21.9%,.,17.1%,-3.9%,0.3%[59 µM],.
SMILES,JMJD2A Tudor inh,Sfp PPTase inh,HP1b chromo inh,BAZ2B inh,G9a block,L3MBTL1 block
CCn1cnc2cc(NCc3ccc(OC)cc3)ccc21,-35.1%,-6.8%,2.1%,?,8.91µM*,.
O=C(Nc1ccc(Cl)cc1F)c1cc(S(=O)(=O)NC2CCCCCC2)ccc1F,-11.3%,.,40.0%,0.0%,2.0%[59 µM],.
CCn1ccc2c(OCC(=O)Nc3ccccc3C(F)(F)F)cccc2c1=O,-1.9%,.,30.0%,2.1%,-0.6%[59 µM],.
COC(=O)c1cc2sc(Cl)cc2n1Cc1nc(-c2ccccc2F)oc1C,-1.5%,.,24.0%,1.3%,-19.7%[59 µM],.
O=C(c1ccc([N+](=O)[O-])s1)N1CCN(c2cccc(Cl)c2)CC1,44.7µM*,-6.0%,?,25.1µM*,22.4µM*,-21.3%
Cc1ccc(C(C)C)c(OCC(O)CN(C)Cc2ccccc2)c1 (stereo not drawn),-21.8%,15.1%,36.4%,-1.3%,13.2%,.
Cc1ccc(CNc2ccc(N3CCOCC3)c(C(=O)O)c2)s1,-24.1%,7.3%,13.4%,-8.5%,-39.0%[12.7 µM],.
Cc1ccc2nc(SCC(=O)Nc3cccc([N+](=O)[O-])c3)[nH]c2c1,?,14.2%,-1.8%,?,13.3%[59 µM],-5.2%
Cc1ccc(S(=O)(=O)Nc2nnc(C(C)(C)C)s2)cc1,-5.1%,-56.3%,-2.2%,-6.3%,4.47µM*,2.7%
CCOC(=O)c1ccc(N2C(=O)c3n[nH]c(-c4ccco4)c3C2c2ccc(F)cc2)cc1 (stereo not drawn),?,.,-13.7%,.,11.2µM*,.
O=C(O)c1cc(S(=O)(=O)Nc2ccc3oc(=O)sc3c2)ccc1O,?,39.8µM*,23.9%,?,?,?
CC(=O)c1[nH]c(C)c(C(C)=O)c1C,1.8%,18.1%,14.3%,?,15.3%,-1.4%
CCS(=O)(=O)NCc1ccc2c(c1)cc(C)n2C,-35.4%,-4.5%,8.1%,-35.1%,-15.7%[59 µM],-5.3%
CCc1ccc(C2CC(=O)c3c([nH]c(C(=O)OCC4CCCCC4)c3C)C2)cc1 (stereo not drawn),-11.6%,.,29.8%,4.2%,0.1%[59 µM],.
COc1cc(C2C(C(=O)Nc3ccccc3C)=C(C)Nc3ncnn32)ccc1OCC(N)=O (stereo not drawn),-8.1%,.,8.6%[57 µM],4.5%,4.3%[59 µM],.
Cc1cc(C)c(NC(=O)C2CCN(c3nnc(C)c4c(C)n(-c5ccccc5)nc34)CC2)c(C)c1,-29.0%,.,8.5%,-30.9%,-24.5%[59 µM],.
O=C(C1CCCN(Cc2ccccc2F)C1)N1CCCC1 (stereo not drawn),28.2µM*,-20.0%,?,56.2µM*,39.8µM*,3.0%
COc1ccc(-c2cc(=O)oc3c(C)c(OCC(=O)N(C)C)ccc23)cc1,-19.3%,-2.7%,15.7%,-20.9%,?,.
